Results filed as inconclusive are left out. A call without a number means that no potency is given here. The source made the active and inactive calls. Calls come from the whole dose curve; as a rule, active = well fitted cell-killing curve with a large enough effect; inconclusive = small, poorly fitted or top-dose-only effect, or effect the other way; inactive = flat fitted curve, though single readings scatter.
Potency is the fitted concentration of half-maximal effect.

The test deals with OV90. Nature of the test: Primary qHTS to identify gynecologic anti-cancer compounds using libraries of approved drugs and bioactive compounds (AID 1345084). Note: nearly all actives have a fitted effect of over 55% in size. To be noted: Gynecologic cancer cell panel viability, ATPlite luminescence, 48 h; series mostly up to 57.5 µM. In outline:
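Cell viability after 48 h drug treatment, ATPlite luminescence readout; five doses.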
For orientation: In qHTS, concentration-response curves come from the screen itself.
`CCCCN(CC)c1nc(C)nc2c1c(C)cn2-c1c(C)cc(C)cc1C`: the Potency entry was “inactive”.
Regarding `COC(=O)Nc1nc2ccc(C(=O)C3CC3)cc2[nH]1`, the Potency is 11.2 µM (active).
Then `Cc1nc2ccccc2n1Cc1ccc(Cl)cc1`, with 8.91 µM (active); and `S=c1[nH]c2ccccc2s1`, with “inactive”; and `COc1cc(CNC(=O)CCCC/C=C/C(C)C)ccc1O`, with “inactive”.
With `O=C(Nc1ccc2c(c1)CCN(Cc1ncn[nH]1)C2)c1ccccc1-c1ccc(C(F)(F)F)cc1` the entry was “inactive”; with `CCN(CC)CCCCNc1ncc2cc(-c3c(Cl)cccc3Cl)c(NC(=O)NC(C)(C)C)nc2n1`, 7.94 µM (active).
Turning to `Cc1onc(-c2c(F)cccc2Cl)c1C(=O)N[C@@H]1C(=O)N2[C@@H]1SC(C)(C)[C@@H]2C(=O)O`, the Potency entry was “inactive”.
With `CN1[C@@H]2CC[C@H]1CC(OC(=O)C(CO)c1ccccc1)C2` (some centres undefined) the entry was “inactive”.

The values are drawn from PubChem BioAssay (NCATS).
